For some assays here: Potency and affinity values are given separately.
Assays:
Design in all cases: scale not given: direction of the effect not stated beside the values
[1] = biological target: Protein translocase subunit SecA (Escherichia coli (strain K12)) (UniProt P10408); assay: Assay to Identify E. coli SecA ATPase Inhibitors; assay type: functional; details: 30 µM
[2] = biological target: T1, Ubiquitin-activating enzyme e1, putative (Leishmania donovani (strain BPK282A1)) (UniProt E9BSI1); assay: Leishmania donovani Ubiquitin Activating Enzyme (LdE1); assay type: functional; details: 30 µM
T1 sequence (whole entry): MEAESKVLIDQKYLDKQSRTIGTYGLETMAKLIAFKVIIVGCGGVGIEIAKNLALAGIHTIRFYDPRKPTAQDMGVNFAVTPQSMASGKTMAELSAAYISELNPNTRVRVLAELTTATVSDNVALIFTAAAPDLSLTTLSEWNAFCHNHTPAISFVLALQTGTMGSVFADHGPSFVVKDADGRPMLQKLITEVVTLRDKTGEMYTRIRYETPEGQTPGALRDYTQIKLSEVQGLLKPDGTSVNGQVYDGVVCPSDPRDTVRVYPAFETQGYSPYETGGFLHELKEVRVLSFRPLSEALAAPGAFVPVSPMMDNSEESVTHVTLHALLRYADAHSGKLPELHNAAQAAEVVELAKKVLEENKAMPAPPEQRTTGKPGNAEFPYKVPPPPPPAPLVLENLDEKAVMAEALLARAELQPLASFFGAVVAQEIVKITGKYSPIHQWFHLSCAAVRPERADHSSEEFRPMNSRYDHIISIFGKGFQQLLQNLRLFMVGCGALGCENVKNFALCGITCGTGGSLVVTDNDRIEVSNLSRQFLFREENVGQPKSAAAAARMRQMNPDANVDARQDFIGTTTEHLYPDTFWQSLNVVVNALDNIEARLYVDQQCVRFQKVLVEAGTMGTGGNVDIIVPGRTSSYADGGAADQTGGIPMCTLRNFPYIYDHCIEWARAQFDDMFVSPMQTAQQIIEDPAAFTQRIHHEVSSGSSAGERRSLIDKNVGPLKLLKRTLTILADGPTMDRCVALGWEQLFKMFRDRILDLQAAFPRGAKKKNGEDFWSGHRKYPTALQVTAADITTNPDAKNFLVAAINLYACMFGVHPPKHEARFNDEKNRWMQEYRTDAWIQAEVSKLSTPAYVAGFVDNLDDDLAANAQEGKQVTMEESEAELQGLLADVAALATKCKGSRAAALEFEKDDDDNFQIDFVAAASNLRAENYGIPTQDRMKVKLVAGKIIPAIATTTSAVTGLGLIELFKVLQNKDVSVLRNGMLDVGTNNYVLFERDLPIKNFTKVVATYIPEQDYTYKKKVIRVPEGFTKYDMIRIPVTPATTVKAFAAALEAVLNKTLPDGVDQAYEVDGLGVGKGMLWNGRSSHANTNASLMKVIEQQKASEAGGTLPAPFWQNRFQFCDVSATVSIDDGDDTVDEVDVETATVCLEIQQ

[3] = biological target: AMP-activated protein kinase, AMPK (Homo sapiens) (UniProt P54646+O43741+P54619+Q9UGJ0+Q9Y478+Q13131+Q9UGI9); assay: AMP-dependent Kinase enzyme assay. An in vitro enzyme assay that detects ADP turnover that is directly proportional to AMPK activity. This uses naive AMPK that is activated during the assay with MK-8722; assay type: functional; details: 30 µM
[4] = biological target: Sialic acid-binding Ig-like lectin 9 (Homo sapiens) (UniProt Q9Y336); assay: Hs-Siglec9 ALPHAscreen SOP 20170721; details: 10 µM
Sialic acid-binding Ig-like lectin 9 (Homo sapiens), sequence (Q9Y336 whole entry): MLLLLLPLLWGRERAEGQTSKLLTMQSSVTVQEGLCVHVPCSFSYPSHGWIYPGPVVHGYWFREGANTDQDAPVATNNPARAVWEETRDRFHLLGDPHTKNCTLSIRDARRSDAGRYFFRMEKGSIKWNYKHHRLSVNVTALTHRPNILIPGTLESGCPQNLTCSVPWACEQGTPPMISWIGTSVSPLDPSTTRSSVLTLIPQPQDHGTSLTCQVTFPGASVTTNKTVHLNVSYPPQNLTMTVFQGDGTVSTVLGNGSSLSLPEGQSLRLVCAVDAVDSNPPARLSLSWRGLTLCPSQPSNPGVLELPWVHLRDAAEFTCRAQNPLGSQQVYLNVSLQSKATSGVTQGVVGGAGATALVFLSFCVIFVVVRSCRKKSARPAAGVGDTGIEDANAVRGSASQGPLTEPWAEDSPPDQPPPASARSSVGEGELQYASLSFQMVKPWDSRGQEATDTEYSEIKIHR

Trypanosoma cruzi = assay: Trypanosoma cruzi phosphomannomutase and mannose-1-phosphate guanylyltransferase assay; assay type: functional; details: 10 µM
[5] = biological target: T2, Arginase-2, mitochondrial (Homo sapiens) (UniProt P78540); assay: in vitro enzyme assay to detect the production of urea directly proportional to the activity of Arginase II; assay type: functional; details: 33.3 µM; also: in the data most compounds retested in dose-response had high values
T2 sequence (whole entry): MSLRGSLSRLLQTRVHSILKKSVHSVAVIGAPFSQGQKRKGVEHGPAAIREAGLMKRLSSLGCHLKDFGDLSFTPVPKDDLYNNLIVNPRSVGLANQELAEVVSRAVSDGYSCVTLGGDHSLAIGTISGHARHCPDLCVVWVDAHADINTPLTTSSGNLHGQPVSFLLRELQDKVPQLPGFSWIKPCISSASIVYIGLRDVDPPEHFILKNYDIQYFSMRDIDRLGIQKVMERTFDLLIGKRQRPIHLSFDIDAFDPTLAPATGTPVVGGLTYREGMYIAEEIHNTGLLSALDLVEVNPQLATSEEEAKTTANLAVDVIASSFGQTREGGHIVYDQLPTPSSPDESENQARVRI

[6] = biological target: T3, Proteasome subunit beta (Trypanosoma cruzi) (UniProt O96673); assay: Trypanosoma cruzi proteasome chymotrypsin-like activity (TcProtChymo) assay.; also: in the data most compounds retested in dose-response had high values; assay type: functional; details: 9.37 µM
T3 sequence (whole entry): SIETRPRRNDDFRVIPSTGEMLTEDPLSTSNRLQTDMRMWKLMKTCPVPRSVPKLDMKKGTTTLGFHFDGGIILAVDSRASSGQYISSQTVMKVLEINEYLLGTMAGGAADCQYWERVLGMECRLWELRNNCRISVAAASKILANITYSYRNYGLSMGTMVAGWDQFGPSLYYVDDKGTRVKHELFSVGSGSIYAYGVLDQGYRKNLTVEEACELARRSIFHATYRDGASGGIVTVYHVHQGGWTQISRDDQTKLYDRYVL

Homo sapiens = species: Homo sapiens; assay: To identify inhibition of the IFN signalling (Jak-Stat) pathway via expression of an eGFP reporter gene under the control of an IFN-stimulated response element (ISRE) containing MxA promoter.; assay type: functional; details: 30 µM
[7] = biological target: T4, Tyrosyl-tRNA synthetase, putative (Trypanosoma cruzi (strain CL Brener)) (UniProt Q4DSP6); assay: Trypanosoma cruzi tyrosyl tRNA synthetase (TcYRS) _High Tyrosine SOP; assay type: functional; details: 30 µM; also: in the data most compounds retested in dose-response had high values
T4 sequence (whole entry): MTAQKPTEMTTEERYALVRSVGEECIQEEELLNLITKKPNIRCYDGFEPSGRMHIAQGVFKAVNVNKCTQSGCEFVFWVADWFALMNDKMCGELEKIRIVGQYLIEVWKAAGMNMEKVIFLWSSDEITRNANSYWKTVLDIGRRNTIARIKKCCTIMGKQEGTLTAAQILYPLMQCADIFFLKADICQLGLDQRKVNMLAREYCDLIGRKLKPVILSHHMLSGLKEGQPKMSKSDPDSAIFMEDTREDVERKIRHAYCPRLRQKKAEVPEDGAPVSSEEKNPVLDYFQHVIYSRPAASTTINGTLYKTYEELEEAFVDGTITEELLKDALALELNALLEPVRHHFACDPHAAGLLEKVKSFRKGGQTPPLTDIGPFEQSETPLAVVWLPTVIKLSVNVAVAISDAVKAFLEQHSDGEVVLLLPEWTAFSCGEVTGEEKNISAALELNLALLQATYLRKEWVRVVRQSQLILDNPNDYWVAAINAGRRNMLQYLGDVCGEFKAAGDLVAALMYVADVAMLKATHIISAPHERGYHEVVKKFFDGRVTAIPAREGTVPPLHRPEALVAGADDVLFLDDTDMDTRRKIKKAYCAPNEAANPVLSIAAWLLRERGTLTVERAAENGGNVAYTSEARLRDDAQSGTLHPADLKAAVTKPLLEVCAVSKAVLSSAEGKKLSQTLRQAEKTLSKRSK

[8] = biological target: T4, Tyrosyl-tRNA synthetase, putative (Trypanosoma cruzi (strain CL Brener)); assay: Trypanosoma cruzi tyrosyl tRNA synthetase (TcYRS) SOP; assay type: functional; details: 30 µM
[9] = biological target: Chromo domain-containing protein 1 (Saccharomyces cerevisiae (strain ATCC 204508 / S288c) (Baker's yeast)) (UniProt P32657); assay: ScCHD-1 Enzyme Inhibition Assay; assay type: functional; details: 30 µM; also: in the data most compounds retested in dose-response had high values
Chromo domain-containing protein 1 (Saccharomyces cerevisiae (strain ATCC 204508 / S288c) (Baker's yeast)), sequence (P32657 whole entry, the tested form may be a part): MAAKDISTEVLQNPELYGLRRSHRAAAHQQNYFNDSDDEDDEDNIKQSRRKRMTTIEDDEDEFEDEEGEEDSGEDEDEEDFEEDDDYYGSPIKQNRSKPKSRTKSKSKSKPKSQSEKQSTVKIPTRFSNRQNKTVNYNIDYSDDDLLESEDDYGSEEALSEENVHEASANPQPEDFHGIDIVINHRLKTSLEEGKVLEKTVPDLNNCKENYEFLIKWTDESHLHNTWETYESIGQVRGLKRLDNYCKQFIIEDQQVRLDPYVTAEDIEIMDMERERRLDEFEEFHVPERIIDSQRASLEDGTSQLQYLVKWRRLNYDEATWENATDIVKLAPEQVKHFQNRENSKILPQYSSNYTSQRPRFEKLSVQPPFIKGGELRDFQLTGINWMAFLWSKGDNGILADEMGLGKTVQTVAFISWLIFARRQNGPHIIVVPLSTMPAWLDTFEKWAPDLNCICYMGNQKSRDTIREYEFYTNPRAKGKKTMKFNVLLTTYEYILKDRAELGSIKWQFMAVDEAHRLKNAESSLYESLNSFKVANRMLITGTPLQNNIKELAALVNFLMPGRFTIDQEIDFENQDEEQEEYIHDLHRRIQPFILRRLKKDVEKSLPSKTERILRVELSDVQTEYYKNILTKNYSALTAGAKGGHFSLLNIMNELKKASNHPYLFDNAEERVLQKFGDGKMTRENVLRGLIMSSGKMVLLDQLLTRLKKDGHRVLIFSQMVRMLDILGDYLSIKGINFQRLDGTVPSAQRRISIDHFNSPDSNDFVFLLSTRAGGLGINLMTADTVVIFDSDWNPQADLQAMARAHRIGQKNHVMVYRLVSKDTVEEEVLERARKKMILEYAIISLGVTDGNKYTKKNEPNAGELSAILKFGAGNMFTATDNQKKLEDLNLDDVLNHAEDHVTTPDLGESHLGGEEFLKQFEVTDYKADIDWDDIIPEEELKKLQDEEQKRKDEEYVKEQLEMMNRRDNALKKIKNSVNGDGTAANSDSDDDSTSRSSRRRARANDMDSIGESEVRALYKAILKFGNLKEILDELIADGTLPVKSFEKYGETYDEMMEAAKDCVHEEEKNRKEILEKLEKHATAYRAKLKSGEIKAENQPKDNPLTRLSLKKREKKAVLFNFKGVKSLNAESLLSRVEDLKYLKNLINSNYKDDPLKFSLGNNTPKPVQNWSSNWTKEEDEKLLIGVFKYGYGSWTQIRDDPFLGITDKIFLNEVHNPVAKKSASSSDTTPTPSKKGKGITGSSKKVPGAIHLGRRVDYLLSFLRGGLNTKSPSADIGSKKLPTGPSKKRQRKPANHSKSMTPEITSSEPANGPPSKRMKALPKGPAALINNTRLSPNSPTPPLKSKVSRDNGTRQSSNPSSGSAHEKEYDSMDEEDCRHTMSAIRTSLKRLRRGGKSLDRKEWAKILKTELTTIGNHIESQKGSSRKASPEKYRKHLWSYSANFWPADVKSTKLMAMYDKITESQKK

Protein translocase subunit SecA (Escherichia coli (strain K12)), sequence (P10408 whole entry): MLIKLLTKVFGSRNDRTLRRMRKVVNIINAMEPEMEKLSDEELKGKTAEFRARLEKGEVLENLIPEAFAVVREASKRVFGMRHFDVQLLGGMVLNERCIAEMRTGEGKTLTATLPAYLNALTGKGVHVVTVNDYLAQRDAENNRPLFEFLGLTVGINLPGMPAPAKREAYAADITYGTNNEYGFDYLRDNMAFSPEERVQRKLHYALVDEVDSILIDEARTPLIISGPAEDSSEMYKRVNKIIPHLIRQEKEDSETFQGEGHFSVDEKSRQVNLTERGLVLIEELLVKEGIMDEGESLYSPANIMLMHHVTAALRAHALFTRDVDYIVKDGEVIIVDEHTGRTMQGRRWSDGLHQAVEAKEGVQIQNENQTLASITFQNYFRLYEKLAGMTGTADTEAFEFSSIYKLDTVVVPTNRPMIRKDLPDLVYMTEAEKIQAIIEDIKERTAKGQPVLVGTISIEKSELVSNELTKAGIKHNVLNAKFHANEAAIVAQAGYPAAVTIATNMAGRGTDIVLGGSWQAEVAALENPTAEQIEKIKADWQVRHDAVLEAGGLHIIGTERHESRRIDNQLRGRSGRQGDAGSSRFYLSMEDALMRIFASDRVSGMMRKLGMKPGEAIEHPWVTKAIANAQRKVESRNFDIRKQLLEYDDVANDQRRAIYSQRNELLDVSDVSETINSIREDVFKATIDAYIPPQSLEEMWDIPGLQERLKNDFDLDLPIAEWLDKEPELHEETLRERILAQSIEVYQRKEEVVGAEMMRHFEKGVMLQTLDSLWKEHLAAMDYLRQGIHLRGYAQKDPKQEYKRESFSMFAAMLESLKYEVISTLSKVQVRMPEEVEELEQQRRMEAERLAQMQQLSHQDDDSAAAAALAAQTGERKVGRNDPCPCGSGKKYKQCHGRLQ

SMILES | Percent Effect [1] [%] | Percent Effect [2] [%] | Percent Effect [3] [%] | Percent Effect [4] [%] | Percent Effect (Trypanosoma cruzi) [%] | Percent Effect [5] [%] | Percent Effect [6] [%] | Percent Effect (Homo sapiens) [%] | Percent Effect [7] [%] | Percent Effect [8] [%] | Percent Effect [9] [%]
Cc1ccccc1C1CCCN1C(=O)CN1CC2(CCNCC2)OC1=O (stereo not given) | -4.66 | 8.11 | -3.53 | 12.1 | 6.76 | 0 | 13.1 | -1.19 | 4.76 | 9.76 | 87.8
CCc1nc(CN2CCCC(N(C)Cc3cnc(C)s3)C2)no1 (stereo not given) | -0.97 | -5.48 | -1.7 | 3.08 | 0.979 | 0.455 | 18.8 | -15.8 | 2.15 | 0 | -0.829
Cc1cc(NC(=O)CN2CCn3c(nnc3C(C)C)C2)no1 | -2.36 | 7.79 | 2.84 | -23.1 | 2.25 | -5.26 | 16.6 | 25.4 | 5.71 | 25.9 | -21.2
O=C(c1cnc(-c2cccs2)s1)N1CCCN2CCCC2C1 (stereo not given) | -2 | 5.41 | -8.71 | -6.92 | -2.36 | -16 | 12.6 | -1.67 | 4.43 | 23.5 | -7.67
CCNS(=O)(=O)c1ccc(C)c(C(=O)N(C)Cc2ccco2)c1 | -2.78 | -4.17 | 4.21 | 0.221 | -1.65 | 0.442 | 13 | -0.366 | -27.4 | -2.56 | 2.86
COCCn1ccc2cc(NC(C)=O)ccc21 | -8.18 | 23.7 | -9.22 | 7.23 | 1.46 | -9.47 | 16.4 | -6.07 | 4.25 | 10.4 | -9.21
CNC(=O)c1nc2c(s1)CCN(C(=O)Cc1ccc(OC)cc1)CC2 | -7.69 | 5.41 | 1.22 | -1.04 | -1.07 | -1.59 | 0.369 | 8.46 | 4.32 | 0 | 1.61
Cc1ccc(CN(Cc2c[nH]cn2)C2CC(C)(C)NC(C)(C)C2)o1 | -2.16 | 4.05 | 13.8 | 0.615 | -9.49 | -1.62 | 10.4 | 12.1 | 4.3 | 3.9 | -10.2
CCN1CCN(C2CCN(Cc3cc(C)on3)CC2)C1=O | -6.77 | 5.06 | 1.9 | -3.3 | 8.21 | -3.04 | 7.94 | 1.37 | 3.45 | 8.86 | -13.6
CCS(=O)(=O)N1CCC2(CCCN(Cc3cc(OC)ccc3F)C2)C1 (stereo not given) | -4.17 | 6.94 | -5.98 | -4.29 | -2.23 | 0.883 | 14.6 | 16.9 | 6.32 | 7.69 | -4.39

Source: ChEMBL document CHEMBL3988442, “University of Dundee, Small-Polar-MMV Screening Library” (2021)
